Screens from PubChem BioAssay.
Shown are actives, neighbours in structure and some others; about 6.6% of the full set was active somewhere.
NADH coupling: inhibitors of PK/LDH coupling enzymes, profiling panel, artefact control, biochemical, MLSMR library; coupled PK/LDH NADH assays, four targets; 0.02% of 65,000 active; IC50, µM (doses to about 10 µM), without a hit: at the highest dose inhibition; AID 774, 2007;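 active = single-dose screening hits from any of four coupled enzyme assays that gave an IC50 when retested across doses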;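 also: the DPM-DC format reads NADH fluorescence rather than 340 nm absorbance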
PMK inhibit: S. pneumoniae PMK inhibitors, primary screen, biochemical, mevalonate pathway, pilot trial included. AID 539, 2006. purified PMK, PK/LDH-coupled NADH absorbance 340 nm. inhibition, % at 10 µM. 0.49% of 65,000 active. phosphomevalonate kinase (Streptococcus pneumoniae D39);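 active = top-ranked compounds by inhibition in the single 10 µM screen, taking a fixed number of the strongest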;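 also: 0% = full reaction with DMSO carrier and 100% = background rate without enzyme reaction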
DPM-DC inhibit: S. pneumoniae DPM-DC inhibitors, primary screen, biochemical, PK/LDH-coupled NADH fluorescence | diphosphomevalonate decarboxylase (Streptococcus pneumoniae D39) | calls only at 10 µM | AID 556, 2006 | 0.49% of 65,000 active | purified DPM-DC;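 active = the 320 compounds with the highest percent inhibition in the single-dose primary screen, excluding strongly autofluorescent ones, cut at about 32% in these data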;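 also: kinetic rate of NADH fluorescence loss reporting ADP formed by the decarboxylase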
MK inhibit: S. pneumoniae MK inhibitors, primary screen, biochemical, PK/LDH-coupled NADH absorbance; purified MK, PK/LDH-coupled NADH absorbance 340 nm; inhibition, % at 10 µM; 0.48% of 65,000 active; AID 555, 2006;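 active = ranked among the strongest by inhibition in the single 10 µM screen, a fixed top-ranked set picked for dose follow-up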
Autofluor 339: intrinsic fluorescence of library compounds, ex339/em460 – biochemical, MLSMR library, data from DPM-DC assay, artefact control, profiling panel; compound autofluorescence, ex339/em460 nm, NADH buffer; stronger effect = higher value; 1 = no-compound wells, NADH background; fluorescence fold increase at 10 µM; 5.5% of 65,000 active; AID 709, 2007;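 active = at 10 µM, mean starting fluorescence two-fold or more over control wells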;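 also: signal is the first read of a kinetic run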
The depositor's hits bear a star; i = inactive; / = no result given; + = active, no number; [ ] = remark or other dose.

SMILES	NADH coupling	PMK inhibit	DPM-DC inhibit	MK inhibit	Autofluor 339
Cc1cc(NC(=O)CCCC(=O)NCc2cccs2)no1	5.0%	7.0	i	7.0	1.09
CC1(C)Cc2[nH]c(=O)c(C#N)cc2CS1	15.0%	7.0	i	12.0	1.33
CCOC(=O)Cc1c(C)c2ccc(N(CC)CC)cc2oc1=O	12.0%	15.0	/	9.0	4.37*
CCOC(=O)c1cc2c(=O)n(C)c3ccccc3c2s1	21.0%	14.0	+	6.0	2.77*
Cc1oc2c(C)c3oc(=O)c4c(c3cc2c1C)CCCC4	5.0%	2.0	i	5.0	1.53
CCN1CCCC1Cn1cnc2c([nH]c3cccc(Cl)c32)c1=O (stereo unspecified)	6.0%	4.0	i	9.0	2.16*
Cc1cc(OCC(=O)NCCO)cc(C)c1Cl	4.0%	26.0*	i	6.0	1.05
Cc1nn2c(=O)cc(CSc3nc4ccccc4[nH]3)nc2s1	4.0%	8.0	i	4.0	1.09
Nc1c2c(nc3ccn(-c4ccccc4)c(=O)c13)CCCCC2	6.0%	8.0	i	0.0	2.14*
CN1CCc2c(C#N)c(N3CCCCC3)nc(N3CCOCC3)c2C1	6.0%	1.0	i	4.0	1.58
Cc1ccc(OCC(=O)Nc2ccc(O)c(-c3nc4ccccc4o3)c2)cc1	7.0%	10.0	/	3.0	1.97
Cc1ccc2cc(C#N)c(NCCNC(=O)C3CCC3)nc2c1C	12.0%	14.0	i	1.0	3.12*
COCCn1nnnc1C(c1cc2cc(C)ccc2[nH]c1=O)N1CCCCCC1 (stereo unspecified)	9.0%	13.0	i	9.0	1.44
CCOC(=O)c1ccc(NC(=O)NC(C)C2CCCO2)cc1 (stereo unspecified)	1.0%	4.0	i	4.0	1.06
CCc1cc(=O)oc2cc(OC(C)C(=O)O)c(Cl)cc12 (stereo unspecified)	14.0%	13.0	i	8.0	2.88*
Cn1c(=O)n(Cc2ccccc2)c(=O)c2c1nc(NCC1CCCO1)n2Cc1ccccc1 (stereo unspecified)	2.0%	4.0	i	0.0	1.03
N#Cc1c(N)oc(-c2ccc3c(c2)OCO3)c1-c1ccc2c(c1)OCO2	9.0%	15.0	/	2.0	2.13*
CCN(CC)c1nc(C)c2c(c1C#N)CC(C)(C)OC2	11.0%	11.0	i	0.0	1.89
COc1ccc(Br)cc1C1SCCN1S(C)(=O)=O (stereo unspecified)	2.0%	1.0	i	6.0	1.18
COC(=O)c1ccc(CSc2nc3ccccc3c(=O)n2Cc2ccco2)o1	4.0%	0.0	i	7.0	1.03
CCCCC(=O)Nc1cccc2c1C(=O)N(c1ccccc1)C2=O	3.0%	0.0	i	9.0	1.07
CCOC(=O)C1CCN(Cc2ccc(C(=O)OC)cc2)CC1	6.0%	8.0	i	60.0*	1.01
O=S1(=O)NC2CCCCCN2c2ccc(F)cc21 (stereo unspecified)	11.0%	9.0	i	0.0	3.64*
O=C(CN1CCC(NC(=O)Nc2ccccc2-c2ccccc2)CC1)NCc1ccco1	2.0%	6.0	i	0.0	1.08
CC(C)c1ccc2oc(-c3ccc(NC(=O)c4ncn[nH]4)cc3)nc2c1	8.0%	4.0	/	12.0	3.56*
SMILES	NADH coupling	PMK inhibit	DPM-DC inhibit	MK inhibit	Autofluor 339
COc1cc(C(c2nnnn2C(C)(C)C)N2CCN(c3nc4ccccc4s3)CC2)ccc1O (stereo unspecified)	2.0%	4.0	i	3.0	1.13
COC(=O)c1[nH]c2ccc(C)cc2c1NC(=O)CN1CCN(Cc2ccccc2)CC1	12.0%	0.0	i	12.0	2.92*
Cc1ccc(-c2nc3cc(N)ccc3o2)c(C)c1	3.0%	0.0	/	6.0	3.97*
COC(=O)CSc1ncc(C#N)c(N)n1	2.0%	0.0	i	6.0	1.23
CCCCn1c(=O)[nH]c(=O)c2c1nc(-c1ccncc1)n2CCOC	5.0%	5.0	i	30.0	1.45
CCCN1CCN(C(c2cc3cc4c(cc3[nH]c2=O)OCO4)c2nnnn2C(C)(C)C)CC1 (stereo unspecified)	3.0%	0.0	/	6.0	3.89*
CCN1CCCC1CNC(=O)c1nn(-c2ccc(C)cc2)c(=O)c2c1c1ccccc1n2C (stereo unspecified)	8.0%	7.0	i	2.0	2.67*
CCCCn1c(SCC(=O)N2CCCc3ccccc32)nc2c1c(=O)n(C)c(=O)n2C	5.0%	10.0	i	4.0	1.07
O=C(NC(Cc1ccccc1)c1nc2ccccc2[nH]1)C1CC(=O)N(c2ccc3c(c2)OCCO3)C1 (stereo unspecified)	7.0%	20.0	i	2.0	1.1
CC(NC(=O)OCc1ccccc1)C(=O)NCC1CCCO1 (stereo unspecified)	9.0%	6.0	i	12.0	1.07
Nc1cccc2c1C(=O)N(c1ccccc1)C2=O	2.0%	9.0	+[fluoresces]	0.0	2.28*
CCc1nc(N2CCCC2)c(C#N)c2c1CCCC2	4.0%	12.0	i	0.0	1.62
Cc1ccc(N(C)C(=O)N2CCN(c3ccccn3)CC2)cc1	3.0%	1.0	i	6.0	1.18
Cc1cc(OCC(=O)NCCO)ccc1Cl	3.0%	2.0	i	6.0	1.11
CC1(C)CC(=O)c2cc(OCC(=O)NCCN3CCCc4ccccc43)ccc2O1	7.0%	14.0	/	0.0	5.04*
CCOc1nc(-c2ccccc2)ccc1-c1noc(COc2ccccc2)n1	3.0%	8.0	i	0.0	2.87*
CC(NC(=O)c1ccc(S(=O)(=O)N(C)C)cc1)c1ccccc1 (stereo unspecified)	3.0%	0.0	i	8.0	1.02
CC(C(=O)NCc1ccccc1)N(CCN1CCOCC1)C(=O)c1snc(C(N)=O)c1N (stereo unspecified)	13.0%	10.0	i	4.0	2.35*
Cc1cc2n(n1)C(c1cn(-c3ccccc3)nc1C)Nc1ccccc1-2 (stereo unspecified)	8.0%	4.0	i	10.0	2.15*
Cc1c(C(=O)Nc2ccc(-n3cnnn3)cc2)oc2ccccc12	12.0%	10.0	/	13.0	3.77*
CCOc1ccccc1N(C(=O)c1snc(C(N)=O)c1N)C(C(=O)NC1CCCC1)c1ccco1 (stereo unspecified)	14.0%	/	i	5.0	2.36*
